# PubChem BioAssay AID493170 (National Center for Advancing Translational Sciences (NCATS), 2011)
# Inconclusive results are not listed. Entries that show only a call come without a potency. The source made the active and inactive calls. Calls follow the shape of the dose curve; as a rule, active = well fitted inhibition curve with a large enough effect; inconclusive = small, poorly fitted or top-dose-only effect, or effect the other way; inactive = flat fitted curve, though single readings scatter.
# Target: Ubiquitin carboxyl-terminal hydrolase 2 (Homo sapiens) (UniProt O75604)
# Assay: Ub-rhodamine 110 based assay for inhibitors Ubiquitin-specific Protease USP2a; also: nearly all actives have a fitted effect of over 50% in size
# Conditions: USP2a Ub-rhodamine110 cleavage, fluorescence; series mostly up to 38.3 µM
# Method in brief: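 Kinetic fluorescence (485/531 nm) read each minute over 7 min after adding Ub-Rhod110 (150 nM final) to USP2a (5 nM final). The enzyme had 30 min RT exposure to compounds beforehand in Tris pH 8.0 buffer with CaCl2, CHAPS and beta-ME.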
# Potency is read from the fitted curve at half-maximal effect.
# Chain of Ubiquitin carboxyl-terminal hydrolase 2 (Homo sapiens) (O75604 whole entry, looked up): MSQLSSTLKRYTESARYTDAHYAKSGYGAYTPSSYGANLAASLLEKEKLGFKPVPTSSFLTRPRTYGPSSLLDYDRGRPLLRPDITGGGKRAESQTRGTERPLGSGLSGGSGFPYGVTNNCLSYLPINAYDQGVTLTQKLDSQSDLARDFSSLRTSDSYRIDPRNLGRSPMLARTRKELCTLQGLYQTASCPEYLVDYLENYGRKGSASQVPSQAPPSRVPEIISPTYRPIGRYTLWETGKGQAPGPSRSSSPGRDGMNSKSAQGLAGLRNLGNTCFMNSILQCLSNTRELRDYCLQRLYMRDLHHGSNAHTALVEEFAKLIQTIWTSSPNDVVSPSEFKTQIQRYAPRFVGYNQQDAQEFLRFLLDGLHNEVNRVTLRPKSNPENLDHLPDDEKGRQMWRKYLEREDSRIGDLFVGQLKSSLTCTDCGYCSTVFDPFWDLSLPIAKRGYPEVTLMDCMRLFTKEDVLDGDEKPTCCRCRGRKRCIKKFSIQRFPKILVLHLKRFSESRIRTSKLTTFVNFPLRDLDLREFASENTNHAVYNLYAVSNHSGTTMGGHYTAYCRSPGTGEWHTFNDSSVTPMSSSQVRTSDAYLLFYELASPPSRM
row,SMILES,Potency
1,Cc1ccc(N2CN=c3s/c(=C\c4cccnc4)c(=O)n3C2)cc1,inactive
2,COC(=O)C1CCN(C(=O)COC(=O)CC(NC(N)=O)c2ccc(Cl)cc2)CC1 (stereo not drawn),inactive
3,C=CC[C@H](CC(=O)N(CCO)Cc1ccccc1)C(=O)N[C@H](C)COC(=O)[C@@H](CC=C)CC(=O)OC(C)(C)C,inactive
4,COc1cc(C)ccc1OCCOc1cc(C)ccc1Cl,inactive
5,CCOC(=O)C(C)Sc1nnc(Cn2c(=O)sc3ccccc32)n1-c1ccccc1 (stereo not drawn),inactive
6,COc1ccc(/C=N/NC(=O)c2nn(-c3ccccc3)c(=O)c3c(N)scc23)cc1,10 µM (active)
7,O=C(OCC(=O)N1CCCCC1)c1cc2ccccc2cc1O,inactive
8,C#CCOCCOCCOCCNc1nc(N2CCN(C(=O)CCCCCCCCCCNC(=O)Cn3cc(CCCCCN)nn3)CC2)nc(N2CCN(C(=O)CCCCCCCCCCNC(=O)[C@H](CO)n3cc(CCCCCN)nn3)CC2)n1,inactive
9,O=C(/C=C\c1ccco1)c1ccc(NC(=O)c2ccco2)cc1,10 µM (active)
10,Cc1cc(C(=O)OCC(=O)c2cccc([N+](=O)[O-])c2)c2cccc(C)c2n1,10 µM (active)
11,C#CCOCCOCCOCCNc1nc(N2CCN(C(=O)CCCCCCCCCCNC(=O)[C@@H](CCC(=O)O)n3cc(CCCCCN)nn3)CC2)nc(N2CCN(C(=O)CCCCCCCCCCNC(=O)[C@H]([C@@H](C)CC)n3cc(CCCCCN)nn3)CC2)n1,inactive
12,COc1ccc(-c2nnn(CC(=O)N3CCOCC3)n2)cc1,inactive
13,COc1ccc(NC(=O)CSc2ncccc2C(=O)OC(C)C)cc1OC,inactive
